{"source": "PubChem BioAssay (NCI)", "note": "About 83,000 compounds went through this panel and 20% of them were active in at least one assay; those are over-represented in the sample as a whole.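 A percent growth of 40 corresponds to 60% growth inhibition; 0 means no net growth; -100 means all cells died. Active threshold: below 10.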 Active and inactive are the calls of the source."}
{"test_system": "MOLT-4 leukemia", "test": "NCI-60 one-dose screen, 48 h (100 = growth as untreated, 0 = no growth, -100 = all killed)", "conditions": "10 µM unless noted"}
{"compound": "COc1cc(Cn2c(SCC(=O)Nc3cc(OC)c(OC)c(OC)c3)nc3ccccc3c2=O)cc(OC)c1OC", "growth": "89.4% (inactive)"}
{"compound": "c1ccc(CCn2nnc3c(Nc4ccc(N5CCOCC5)cc4)ncnc32)cc1", "growth": "66.4% (inactive)"}
{"compound": "CCCC1OC(c2ccc(C(C)C)cc2)OCC1CC", "note": "(centres undefined)", "growth": "93.3% (inactive)"}
{"compound": "Oc1ccc(N=Cc2ccccc2)cc1", "growth": "3.61% (active)"}
{"compound": "COc1cccc(NC(=O)c2sc3nc4c(cc3c2N)CCCC4)c1", "growth": "17.8% (inactive)"}
{"compound": "Cn1cc(C=O)c2ccccc21", "growth": "92% (inactive)"}
{"compound": "O=C1CCCCN1CCCCC#Cc1ccccc1C#Cc1ccc([N+](=O)[O-])cc1", "growth": "18.7% (inactive)"}
{"compound": "O=C(c1ccncc1)N1N=C(c2ccc(Cl)cc2)CC1c1c[nH]c2ccccc12", "note": "(centres undefined)", "growth": "75.1% (inactive)"}
{"compound": "Cc1cc2c(c(=O)o1)C(c1ccc(OC(=O)N3CCOCC3)cc1)C(C#N)=C(N)O2", "note": "(centres undefined)", "growth": "98.3% (inactive)"}
